# Hits are enriched below; roughly 3.2% of the tested compounds scored in any of these assays.
# AmpC detergent: AmpC beta-lactamase inhibition with detergent present | P00811 | AID 485294 | 370,000 tested, 0.041% active | Potency, µM (highest dose often 114 µM), for the others: at the top dose activity change, negative = inhibition, actives largely listed as inhibitors | AmpC hydrolysis of nitrocefin, absorbance 480 nm, 0.01% Triton;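 note: 0% = no-compound wells and -100% = no-enzyme wells; nearly all actives have a fitted effect of over 25% in size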
# Target sequence (P00811 whole entry, looked up): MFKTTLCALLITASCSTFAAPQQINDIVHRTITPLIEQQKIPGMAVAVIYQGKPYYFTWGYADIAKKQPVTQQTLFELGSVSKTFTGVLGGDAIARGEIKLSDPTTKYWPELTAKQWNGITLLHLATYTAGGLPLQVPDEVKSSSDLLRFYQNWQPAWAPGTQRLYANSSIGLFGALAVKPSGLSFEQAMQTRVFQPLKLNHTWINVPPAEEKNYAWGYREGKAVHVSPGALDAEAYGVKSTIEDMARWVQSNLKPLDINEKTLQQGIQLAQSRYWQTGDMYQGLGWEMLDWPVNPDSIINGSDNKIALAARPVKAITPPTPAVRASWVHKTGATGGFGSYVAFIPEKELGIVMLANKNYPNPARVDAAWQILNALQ
#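 20 mM phosphate pH 7.0 + 0.01% (detergent screen) or 0.0001% Triton X-100; 5.3 nM AmpC reagent; cpd preinc 15 min RT; nitrocefin (800 uM stock) to start; A480 q20 s × 4 min; Activity was normalised to no-enzyme and no-compound control wells.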
# Sm TGR inh: inhibitors of Schistosoma mansoni thioredoxin glutathione reductase; Q962Y6; purified TGR, DTNB reduction, TNB absorbance 405 nm; Potency, µM (highest dose often 114 µM), without a hit: top-dose activity change, negative = inhibition, actives largely listed as inhibitors; 360,000 tested, 3% active; AID 485364; note: nearly all actives have a fitted effect of over 60% in size
#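 TGR 20 nM + NADPH 100 uM (dispensed conc.), cpd preinc 15 min RT; start with NADPH (500 uM addition) then DTNB (15 mM addition). Kinetic TNB absorbance, 405 nm filter. Four-parameter Hill fit across titration.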
# RE007 growth inh: less growth of the S. pombe RE007 Vpr strain. 360,000 tested, 0.21% active. Potency, µM (series often up to 92.2 µM), inactives show at the top dose activity change, negative = less growth, usual class: inhibitors. S. pombe RE007 Vpr strain, BacTiter-Glo ATP luminescence, 24 h; active = well fitted falling curve with a large enough effect; inconclusive = small, poorly fitted or top-dose-only effect; inactive = no such curve, though single readings can be large or run the other way; note: nearly all actives have a fitted effect of over 50% in size
#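 Fission yeast RE007 carrying one integrated HIV-1 vpr copy, seeded at OD 0.01 in PMG+AL medium with 23 nL pinned compound. Grown 24 h at 30 degrees; viability read by BacTiter-Glo luminescence after 5 min.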
# AMA1 RON2 block: AMA1-RON2 (P. falciparum) interaction inhibition; Potency, µM (highest dose often 58.2 µM), inactives show top-dose activity change, negative = inhibition, usual class: inhibitors; AlphaScreen AMA1-biotinylated RON2 peptide binding; 360,000 tested, 0.2% active;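 note: 0% = vehicle wells and -100% = peptide control; nearly all actives have a fitted effect of over 45% in size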
#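 AMA1 (3D7) with his tag at 25 nM final met compounds first, then biotinylated RON2 peptide at 25 nM; detection used donor plus acceptor beads, 10 µg/mL apiece, read by AlphaScreen after 30 min at room temperature.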
# AmpC no deterg: blocks E. coli AmpC beta-lactamase in detergent-free assay. Potency, µM (series often up to 57.1 µM), for inactives: top-dose activity change, negative = inhibition, hits mostly inhibitors. 330,000 tested, 0.52% active. AmpC nitrocefin hydrolysis, absorbance 480 nm, 0.0001% Triton. AID 485341. P00811;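 note: plate controls were no compound for no effect and no enzyme for full effect; nearly all actives have a fitted effect of over 20% in size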
#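 AmpC (5.3 nM in the dispensed reagent) in 20 mM phosphate pH 7.0 with 0.01% (detergent screen) or 0.0001% Triton X-100 was preincubated with compounds for 15 min at room temperature. Nitrocefin was then added from an 800 uM solution, and hydrolysis was followed at 480 nm.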
# An asterisk follows results filed as active; u = inconclusive; x = no result shown; [ ] = remark or other dose. Unless noted, calls come from the whole dose curve; as a rule, active = well fitted curve in the direction sought with a large enough effect; inconclusive = small, poorly fitted or top-dose-only effect, or another doubt; inactive = no such curve, though single readings can be large; an effect the other way counts as inactive or inconclusive. Unless noted, % is set by controls: 0 for no effect and ±100 for the full control effect; potency is the fitted concentration of half-maximal effect.
SMILES,AmpC detergent,Sm TGR inh,RE007 growth inh,AMA1 RON2 block,AmpC no deterg
Cc1ccc(-n2c(-c3cc(-c4ccco4)[nH]n3)n[nH]c2=S)c(Br)c1,-4%,-31%,14%,94%,-46%
Cc1cc(C)c2sc(NC(=O)c3ccc(S(=O)(=O)N4CCOCC4)cc3)nc2c1,-3%,2%,x,x,x
COCCn1c(C)cc(O)c(C(c2ccccc2)N2CCN(c3ccc(F)cc3)CC2)c1=O (centres undefined),8%,3.2µM*,x,x,x
Cc1cccc(CSc2ncc(CO)n2Cc2ccc(F)cc2)c1,9%,-1%,x,x,x
COc1ccccc1CNC(=O)/C=C/c1ccc(Br)o1,2%,2.2µM*,-18%,-1%,-32%
C/C(=N\Nc1ncc(Cl)cc1Cl)c1ccccn1,1%,-33%,22µM*,71%,-34%
O=c1ccc2cc(O[C@@H]3O[C@@H](CO)[C@H](O)[C@@H](O)[C@@H]3O)c(O)cc2o1,4%,-1%,7%,-5%,-16%
CCCCOC(=O)/C(C#N)=C/c1ccc(-c2ccc(Br)cc2)o1,3%,-2%,x,x,x
Cc1ccc(C)n1-c1ccc(C(=O)Nc2ccccc2F)cc1,8%,50µM*,13%,3%,-30%
CCCc1nc2oc3cc(OC)ccc3c(=O)c2c(=O)n1Cc1ccco1,-9%,40µM*,13%,-6%,-22%
CSc1ccc(CCNC(=O)c2ccc(CS(=O)(=O)c3ccc(Br)cc3)o2)cc1,3%,-20%,x,x,x
C=CCNC(=O)/C(=C\c1ccco1)NC(=O)c1ccco1,u,-3%,1%,3%,-11%
Cc1ccc(-c2cc(-c3ccc(C)o3)nc(N)c2C#N)cc1,-9%,3.2µM*,u,6%,-20%
Cc1c(C(=O)NCCc2ccc(Cl)cc2)sc2nc3n(c(=O)c12)CCCC3,3%,45µM*,x,x,x
CC(=O)Nc1ccc(C(=O)OCC(=O)N(c2ccccc2)C2CCS(=O)(=O)C2)cc1 (centres undefined),-7%,-7%,-11%,-1%,-9%
Cc1cc(C)nc(/N=C(\N)N2CCCCC2)n1,3%,45µM*,-15%,10%,-13%
COc1cc(OC)c(NC(=O)c2sc3nc4n(c(=O)c3c2C)CCCC4)cc1Cl,-1%,50µM*,x,x,x
CC1=C(C(=O)Nc2ccc(C)cc2C)C(c2sccc2C)n2ncnc2N1 (centres undefined),2%,2%,x,x,x
NC1=NC(=O)/C(=C\c2ccco2)S1,-13%,3.2µM*,-22%,1%,-21%
CCN(CC)CCCNC(=O)/C=C/C(=O)O,0%,2.5µM*,10%,13%,0%
CCS(=O)(=O)c1c([N+](=O)[O-])ncn1C,u,0.63µM*,3%,2%,-24%
Cc1ccc(C(=O)C2=C(O)C(=O)N(CCCN3CCOCC3)C23C(=O)N(C)c2ccccc23)o1 (centres undefined),0%,18%,-9%,-5%,-5%
CCCN1C(=O)/C(=C/c2ccc(C)o2)SC1=Nc1ccc(OC)cc1,1%,40µM*,-3%,u,-37%
Cc1cccc(C)c1NC(=O)CNC(=O)c1ccc(S(=O)(=O)NCc2ccco2)cc1,4%,20µM*,1%,6%,-20%
O=C(CCCn1c2ccccc2c(=O)c2ccccc21)Nc1cccc(Cl)c1,12%,2%,x,x,x
SMILES,AmpC detergent,Sm TGR inh,RE007 growth inh,AMA1 RON2 block,AmpC no deterg
O=C(NNC(=S)NCc1ccco1)c1ccc(S(=O)(=O)N2CCOCC2)cc1,2%,0%,21%,52%,-26%
COc1ccc(N2C(=O)CC(Nc3cccc(C(C)=O)c3)C2=O)cc1OC (centres undefined),1%,56µM*,14%,-10%,2%
COc1ccccc1Cn1c(CNS(=O)(=O)c2ccc3c(c2)CCCC3)nc2cccnc21,2%,2%,x,x,x
COc1cccc(CN2CCN(Cc3ccc(O)c(OC)c3)CC2CCO)c1 (centres undefined),-3%,35µM*,-5%,-10%,8%
C=CCOc1cccc(C2C(C(=O)c3ccc(C)o3)=C(O)C(=O)N2CCN(C)C)c1 (centres undefined),u,35µM*,6%,17%,-5%
O=C(c1ccc(CS(=O)(=O)c2ccc(Br)cc2)o1)N1CCCCCC1,4%,35µM*,-6%,-1%,32%
CCN(CC)C(=O)Cc1ccccc1,-4%,-3%,-12%,11%,-6%
CCOC(=O)C1=C(O)/C(=C\c2ccc(O)c(OCC)c2)N=C1C,3%,40µM*,-10%,-4%,-8%
CCC(=O)N1CCc2cc(S(=O)(=O)NCCC(=O)Nc3ccc(CC)cc3)ccc21,2%,-4%,x,x,x
O=c1c2ccccc2nc(COc2ccccc2)n1/N=C/c1ccco1,-1%,40µM*,-5%,-8%,-34%
COc1ccc(CCN2C(=O)CC(N3CCOCC3)C2=O)cc1OC (centres undefined),-9%,-31%,-2%,10%,-4%
COc1ccc(NC(=O)c2ccco2)cn1,2%,-6%,-9%,-2%,-8%
COc1ccc(CCCc2nnc(SCC(=O)Nc3cc(F)ccc3C)o2)cc1,13%,-1%,x,x,x
CCCc1nc(SC)ncc1C(=O)N1CCN(c2ccc(Cl)cc2)CC1,-1%,1%,x,x,x
CCS(=O)(=O)c1ncc(Cl)c(C(=O)Nc2ccc(C)cc2)n1,-9%,6.3µM*,-1%,-8%,-6%
CCSc1ncc(Cl)c(C(=O)Nc2ccccc2OC)n1,3%,32%,9%,46%,-7%
CCCS(=O)(=O)c1ncc(Cl)c(C(=O)Nc2c(C(=O)Nc3ccccc3)oc3ccccc23)n1,-1%,-5%,x,x,x
Cc1cccc(CNC(=O)Cn2nc(C)n3c(cc4cc(F)ccc43)c2=O)c1,0%,16%,x,x,x
COc1ccc(C)cc1Cn1c(S(C)(=O)=O)nc2ccccc21,3%,40µM*,14%,-7%,u
CCN(Cc1ccccc1)Cc1c(O)ccc2c(=O)c(-c3ccc(Cl)cc3)coc12,1%,-14%,x,x,x
O=C(N/N=C/C(Cl)=C/c1ccccc1)c1ccccn1,0%,x,-19%,88%,-13%
O=C1COc2ccc(N3C(=O)C=CC3=O)cc2N1,u,0.4µM*,x,x,-17%
O=S(=O)(NCCc1csc2nc(-c3ccccc3)nn12)c1ccc(Oc2ccccc2)cc1,-4%,4%,x,x,x
O=C(Nc1ccccc1)c1ccc(-c2ccc([N+](=O)[O-])cc2)o1,-13%,3.5µM*,16%,-17%,-46%
O=C(O)c1cc(/C=C/C(=O)c2cc(F)ccc2O)c2c(c1)COCO2,-10%,28µM*,-17%,-11%,-12%
COc1cc(NC2c3ncccc3C(=O)N2Cc2ccco2)cc(OC)c1OC (centres undefined),-9%,u,4%,11%,-12%

# Assay outcomes: PubChem BioAssay, National Center for Advancing Translational Sciences (NCATS)
